High-throughput results as filed in PubChem.
Hits are enriched below; roughly 6.7% of the tested compounds scored in any of these assays.
GDH-TPI inh – GDH-TPI coupled enzyme inhibition counter-screen; actives 1.2% (n = 360,000); GDH-TPI coupled enzyme counterscreen, NADH absorbance; inhibition, % at 4.8 µM; AID 588335; in the data active means inhibition above about 30%;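 further: 0% = DMSO wells and 100% = wells lacking the enzyme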
BoNT-A LC inh2 – BoNT A light chain protease inhibition | multiplex microsphere protease substrate cleavage, flow cytometry | inhibition, % at 10 µM | actives 0.17% (n = 360,000); further: plate controls were buffer without enzyme for full effect and enzyme alone for no effect
Bead autofluor – counter-screen for toxin protease inhibitors: compound fluorescence | compound autofluorescence counterscreen, microsphere flow cytometry; stronger effect = higher value | fluorescence intensity (concentration not given with the values) | actives 3.1% (n = 360,000) | AID 624483; in the data active means fluorescence intensity above about 16000; inconclusive means no clear call, values can overlap the other calls
FBA Mtb inh – inhibits M. tuberculosis FBA enzyme. P9WQA3. purified M. tuberculosis FBA, fluorescence read-out. inhibition, % at 1 µM. actives 2.3% (n = 360,000); in the data active means inhibition above about 27%;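 further: 0% = vehicle and 100% = reference inhibitor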
BoNT-F LC inh – inhibitors of Botulinum neurotoxin F light chain protease; actives 0.22% (n = 360,000); inhibition, % at 10 µM; Multiplex microsphere protease cleavage assay, flow cytometry; AID 588497; in the data active means inhibition above about 35%, passing the limit was not always enough; inconclusive means no clear call, values can overlap the other calls; further: plate controls were buffer without enzyme for full effect and enzyme alone for no effect
Anthrax LF inh2 – anthrax lethal factor protease inhibition; P15917; inhibition, % at 10 µM; actives 0.12% (n = 360,000); multiplex microsphere protease cleavage assay, LF; further: plate controls were buffer without enzyme for full effect and enzyme alone for no effect
Target sequence (P15917 whole entry, looked up): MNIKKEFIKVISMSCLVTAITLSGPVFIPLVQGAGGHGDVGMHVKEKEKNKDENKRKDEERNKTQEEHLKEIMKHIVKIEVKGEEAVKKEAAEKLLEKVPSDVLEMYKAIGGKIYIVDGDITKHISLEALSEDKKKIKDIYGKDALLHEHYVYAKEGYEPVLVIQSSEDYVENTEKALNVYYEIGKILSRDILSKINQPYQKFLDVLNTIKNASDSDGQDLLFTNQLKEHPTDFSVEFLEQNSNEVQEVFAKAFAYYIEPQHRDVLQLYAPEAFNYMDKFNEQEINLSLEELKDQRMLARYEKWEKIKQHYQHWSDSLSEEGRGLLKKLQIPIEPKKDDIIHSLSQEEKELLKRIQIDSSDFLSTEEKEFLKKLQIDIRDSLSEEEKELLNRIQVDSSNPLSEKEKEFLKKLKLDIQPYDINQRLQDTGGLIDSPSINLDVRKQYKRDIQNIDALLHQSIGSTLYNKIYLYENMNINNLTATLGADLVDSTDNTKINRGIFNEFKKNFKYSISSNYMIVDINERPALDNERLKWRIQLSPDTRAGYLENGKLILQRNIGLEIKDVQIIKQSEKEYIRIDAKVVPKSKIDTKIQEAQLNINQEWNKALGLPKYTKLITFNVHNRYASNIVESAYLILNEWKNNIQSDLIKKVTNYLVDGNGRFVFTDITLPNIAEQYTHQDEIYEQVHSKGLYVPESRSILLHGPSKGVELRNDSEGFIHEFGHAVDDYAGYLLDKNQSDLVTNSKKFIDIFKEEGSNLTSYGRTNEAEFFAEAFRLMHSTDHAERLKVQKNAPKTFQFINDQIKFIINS
Starred values were filed as active, the others as inactive; ? = inconclusive; . = not tested or not shown; + = active, no number. Unless noted, no stated cut-off is given here; in the data, active means inhibition above about 30%; inconclusive means no clear call, values can overlap the other calls; inactive means below that.

SMILES	GDH-TPI inh	BoNT-A LC inh2	Bead autofluor	FBA Mtb inh	BoNT-F LC inh	Anthrax LF inh2
CN(C)c1ncc(S(=O)(=O)c2ccccc2)c(-c2ccc(Cl)cc2Cl)n1	14.8	?	22616*	0.7	-1.7	0.6
COc1ccc(S(=O)(=O)NCCC(=O)NCc2ccccc2)cc1	-1.2	3.4	21763*	4.8	1.2	-3.5
Cc1cc(N2CCN(c3ccccn3)CC2)n2c(nc3ccccc32)c1C#N	5.7	0.4	4524	0.1	16.9	0.1
Cc1ccccc1Cn1ccc(NC(=O)c2cc3nc(-c4ccco4)cc(C(F)(F)F)n3n2)n1	3.3	-0.2	2854	2.3	-3.0	0.0
O=C(N/N=C/c1ccc(-c2ccc([N+](=O)[O-])cc2)o1)c1cccnc1	33.2*	1.9	5546	-4.5	-7.0	-1.1
Cc1ccc(C(=O)Nc2ccc(Cl)cc2C(=O)c2ccccc2)cc1	6.3	1.0	23597*	2.6	-3.8	-1.0
O=C(/C=C/c1cccs1)Nc1cccnc1	32.3*	0.7	2116	-3.2	-16.8	-1.3
CCOC(=O)C1=C(COC(=O)/C=C/c2cccc(F)c2)NC(=O)NC1C (stereo not drawn)	5.6	0.0	4028	-0.7	3.2	-5.5
O=C(CSc1nnc(-c2ccccc2)n1Cc1ccccc1)NC1CC1	-0.8	-0.4	8928	0.5	-17.7	1.9
Cc1ccc(NC(=O)NCCN2CCN(c3ccccc3)CC2)cc1Cl	3.0	3.1	4015	1.2	-0.6	-2.5
COc1cccc(C(O)c2ncc(-c3ccccc3OC)[nH]2)c1 (stereo not drawn)	8.9	-0.4	2905	-0.3	-0.8	2.2
CCCCn1nc2cc(C(=O)NCc3ccccc3)ccc2c1OCC	1.2	0.0	3674	67.9*	3.8	-6.5
C/C(=N\Nc1nc(N)cc(Cl)n1)c1cccc([N+](=O)[O-])c1	14.7	-0.7	22572*	2.7	1.4	1.2
COc1ccc(-n2cccc2C=O)cc1OC	1.0	?	22117*	-4.5	-2.5	-1.6
NC(=O)CCCCC(=O)OCCCc1cccs1	7.7	-0.7	16230*	-1.1	1.1	0.5
Cc1nn(-c2ccccc2)c2c1C(c1ccco1)C(C#N)=C(N)O2 (stereo not drawn)	0.5	?	23537*	-7.2	-0.9	-7.2
CCc1nc2ccc(C(=O)N3CCN(S(=O)(=O)CC)CC3)cn2c1N(C=O)Cc1ccc(OC)cc1	4.6	-0.5	3740	-0.7	0.0	-1.8
CCN(CC)C(=O)CSc1nc2ncccc2[nH]1	4.6	?	24215*	-3.0	-4.0	-0.2
COc1ccc(CN2CCN(C3CCSCC3)CC2CCO)c(C)c1C (stereo not drawn)	7.3	0.6	3850	0.1	-2.0	2.0
CCOc1ccccc1NC(=O)N1CCC(c2nc3ccccc3[nH]2)CC1	-9.6	?	21924*	-0.4	4.6	1.7
COc1ccc(-c2c(C)nc3c(-c4ccsc4)cnn3c2N)cc1	19.3	-3.0	3957	-0.9	19.8	4.8
CCn1nc(C(=O)NC2=NCCS2)c2ccccc2c1=O	1.9	-0.6	4380	1.4	-21.7	1.8
CCCCOC(=S)NC(=O)c1sc2ccccc2c1Cl	5.6	-0.6	23574*	7.0	-1.2	-2.5
Cc1cc(C)n2cc(CSc3nc4cc(Cl)ccc4o3)nc2n1	-8.2	1.1	2860	11.0	-8.9	-6.4
CCN(CC)CCN(C(=O)/C=C/c1cccs1)c1nc2ccc(F)cc2s1	3.9	-0.7	5894	1.6	-1.9	-2.2
SMILES	GDH-TPI inh	BoNT-A LC inh2	Bead autofluor	FBA Mtb inh	BoNT-F LC inh	Anthrax LF inh2
CCOc1cc(CNCc2ccncc2)cc(Br)c1OCc1ccc(F)cc1	-2.5	-1.1	20403*	-0.2	-12.4	-5.0
COc1ccc(N2CCN(C(=O)c3cn(C4CCCC4)c(=O)c4c3c3ccccc3n4C)CC2)cc1	12.9	-0.3	3017	1.1	-10.6	-8.6
COCc1c(C(=O)Nc2ccc(C)c(S(=O)(=O)N3CCOCC3)c2)oc2ccccc12	14.6	0.4	4008	0.1	-5.1	-1.0
O=C1CC(=C2c3ccccc3-c3ccccc32)C(=O)N1CCN1CCN(c2ccccc2)CC1	12.1	1.8	19425*	-1.3	-0.2	-3.4
Cc1ccc(-c2nc3ncccc3o2)cc1N	3.5	-1.6	3609	-4.0	12.4	3.5
COc1cc(-c2nn3c(Cc4ccccc4)nnc3s2)cc(OC)c1OC	2.1	2.1	22616*	6.7	2.9	-5.8
